The sample as a whole holds a higher share of hits than the screen did.
14-3-3g Raf = modulators of 14-3-3 gamma protein binding, primary screen, biochemical, fluorescence polarization; 14-3-3 protein gamma (Homo sapiens), P61981; FP, 14-3-3gamma / TMR-pS259-Raf peptide binding; inhibition, % at 40 µM; 0.19% of 160,000 active; AID 422, 2006; in the data active = inhibition above about 30%
Target sequence (P61981 whole entry, looked up): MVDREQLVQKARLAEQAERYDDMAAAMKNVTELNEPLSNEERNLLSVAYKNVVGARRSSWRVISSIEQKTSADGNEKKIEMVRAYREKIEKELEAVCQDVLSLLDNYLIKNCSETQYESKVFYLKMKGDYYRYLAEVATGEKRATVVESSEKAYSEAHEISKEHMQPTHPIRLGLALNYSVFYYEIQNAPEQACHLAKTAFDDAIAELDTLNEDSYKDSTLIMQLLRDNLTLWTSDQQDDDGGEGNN
Large screens that a line does not name were inactive; ! = repeats disagree.

Cc1cccc(CN2CCC(CNC(=O)C3c4ccccc4C(=O)N(C)C3c3c[nH]c4ccccc34)CC2)c1 (stereo unspecified)	none
CCCCCCn1c(N2CCCCC2)nc2c1c(=O)n(C)c(=O)n2C	none
CCc1cccc(CC)c1NS(=O)(=O)c1ccc2c(c1)CCN2C(=O)C1CCC1	none
CCOC(=O)C1CCCN(C(=O)C2c3ccccc3C(=O)N3CCc4cc(OCC)c(OCC)cc4C23)C1 (stereo unspecified)	none
CC(=O)C1C(c2ccccc2)C2C(C)=NN=C2CC1(C)O (stereo unspecified)	none
O=C(Nc1ccccc1O)c1cccc(N2C(=O)c3ccc([N+](=O)[O-])cc3C2=O)c1	none
O=C1C(Cl)=C(NC2CCCCC2)C(=O)N1c1cccc(C(F)(F)F)c1	none
Cc1cc(C)cc(NC(=O)Cn2c3ccccc3c(=O)c3ccc(Cl)cc32)c1	none
CCOc1ccc(NC(=O)C2c3cc(OC)c(OC)cc3C(=O)N(C)C2c2ccccc2F)cc1 (stereo unspecified)	none
Cc1cccc(N2C(=O)C(N3C(=O)c4ccc([N+](=O)[O-])cc4C3=O)C2c2ccc(F)cc2)c1 (stereo unspecified)	none
O=C1Nc2ccccc2Oc2cc([N+](=O)[O-])cc(Oc3ccccc3)c21	none
CN(c1ccc(C(=O)NCc2ccccc2)cc1)S(=O)(=O)c1ccccc1	none
COC(=O)c1ccc(C(=O)OC)c(NC(=O)c2ccc(OC)cc2OC)c1	none
Cc1cccc(-c2nc3cc(N=Cc4ccccc4[N+](=O)[O-])ccc3o2)c1	none
Cc1nc2nc(Cc3ccccc3)[nH]n2c(=O)c1Cc1ccccc1	14-3-3g Raf 50
COc1ccc(C(=O)Oc2ccc(C(C)=O)cc2)c(OC)c1	14-3-3g Raf 38.4
CCOC(=O)c1c(NC(=O)CN2CCOCC2)sc2c1CCCC2	none
CSc1cccc(NC(=O)C2C3C=CC4(O3)C2C(=O)N(Cc2ccc3c(c2)OCO3)C4C(=O)NC2CCCCC2)c1 (stereo unspecified)	none
CCN(CC)c1ccc2cc(C(=O)c3cc4ccc(N(CC)CC)cc4oc3=O)c(=O)oc2c1	14-3-3g Raf 77.2
CCOc1ccc(NC(=O)c2ccc(NS(=O)(=O)c3c(C)n[nH]c3C)cc2)cc1	none
N[C@@H](Cc1ccc(O)c(O)c1)C(=O)O	none
C=CCN(CC=C)C(=O)C[n+]1ccc(C(N)=O)cc1	14-3-3g Raf 40.0
Cc1nc2ncccn2c1-c1csc(Nc2ccc(Cl)cc2)n1	none
Oc1ccc2ccccc2c1C=Nc1nc2c(s1)CCCC2	14-3-3g Raf 36.1
O=C(Oc1ccc(C=Nc2ccccc2Cl)cc1[N+](=O)[O-])c1ccccc1	none
COc1cc2ccccc2cc1C(=O)Nc1ccccc1Oc1ccccc1	none
Cc1cccc(CCN=c2c([N+](=O)[O-])nn(-c3ccccc3)n2O)c1	none
COC(=O)c1ccc(C(=O)OC)c(NC(=O)c2ccc(F)cc2)c1	none
COc1cc(C2C(C(=O)OCC(C)C)=C(C)NC3=C2C(=O)CC(c2ccc(Cl)cc2)C3)cc(Br)c1O (stereo unspecified)	none
Cc1ccc(Cn2cc(CCC(=O)NC3CCCCCC3)c3ccccc32)cc1	none
Cc1ccc(-c2csc(-c3cc4ccc(O)cc4oc3=O)n2)cc1C	none
CC(=O)c1c2c3c(cccc3n(C)c1=O)C(=O)c1ccccc1-2	14-3-3g Raf 32
O=C(NCc1ccccn1)c1ccc(CS(=O)(=O)Cc2ccc(Cl)cc2)o1	none
CCOC(=O)c1ccc(NC2=CC(=NS(=O)(=O)c3cccs3)c3ccccc3C2=O)cc1	14-3-3g Raf 67
C=CCN(CC=C)C(=O)C[n+]1cccc(C(N)=O)c1	none
C=CCNc1ccc2c3c(cccc13)C(=O)N(C)C2=O	none
COc1ccc(CC(=O)N2N=C(C(C)C)CC2(O)C(F)(F)F)cc1OC (stereo unspecified)	none
CC(=O)Nc1ccc(N=Cc2c(OC(=O)c3cccc4ccccc34)ccc3ccccc23)cc1	none
COc1ccc(-c2nc(CSCC(=O)N3CCC(C(N)=O)CC3)c(C)o2)cc1OC	none
COc1cccc(Oc2coc3c(CN4CCOCC4)c(O)ccc3c2=O)c1	none
CCN(CC)c1ccc2cc(C(=O)Nc3ccccn3)c(=O)oc2c1	none
O=C(NCc1ccccc1)c1nn2c(C(F)(F)F)cc(-c3ccco3)nc2c1Cl	none
O=C1c2ccccc2C(=O)N1c1ccc(Cl)cc1	none
CCOC(=O)C1=CN(c2ccc(C)c(C)c2)C=C(C(=O)OCC)C1c1cccc(Cl)c1	none
COC(=O)C1=C(C)N(C)C(C)=C(C(=O)OC)C1c1ccsc1	none
CC1=C(C(=O)OCCOc2ccccc2)C(c2cccc([N+](=O)[O-])c2)NC(=O)N1 (stereo unspecified)	14-3-3g Raf 34.3
CC(Cc1ccc(O)c(O)c1)C(C)Cc1ccc(O)c(O)c1 (stereo unspecified)	14-3-3g Raf 60
O=C(O)C1CCCCC1C(=O)Nc1ccc(I)cc1 (stereo unspecified)	none
Cc1cc(=O)oc(C)c1C(=O)NCc1ccccc1Cl	none
CCOc1ccccc1C(=O)Nc1cc(OC)ccc1OC	none
Cc1ccc(CNC(=O)c2c(C)cc(=O)oc2C)cc1	none
Cn1c(=O)c(N)c2c3c(cccc31)C(=O)c1ccccc1-2	14-3-3g Raf 109
CCn1c(=N)c(C(=O)NCC2CCCO2)cc2c(=O)n3cccc(C)c3nc21 (stereo unspecified)	none
COc1cc2c(cc1OC)C1C(C(=O)Nc3ccc(Br)cc3C)c3ccccc3C(=O)N1CC2 (stereo unspecified)	none
CC1=C(C(=O)OCc2ccccc2)C(c2cccc([N+](=O)[O-])c2)NC(=O)N1 (stereo unspecified)	none
O=c1[nH]c(-c2ccc(Cl)cc2)nc2ccccc12	none
Cn1c(=O)c(Nc2ccc(Br)cc2)c2c3c(cccc31)C(=O)c1ccccc1-2	14-3-3g Raf 151
CC1CC(C)CN(c2cc(NCCCC(=O)O)c3c4c(onc24)-c2ccccc2C3=O)C1 (stereo unspecified)	none
COc1ccccc1C1(CCN=Cc2ccccc2)CCOC(C)(C)C1 (stereo unspecified)	none
COc1cc(C2C(C(=O)OCc3ccccc3)=C(C)NC3=C2C(=O)CC(c2cccs2)C3)cc([N+](=O)[O-])c1O (stereo unspecified)	none
CCc1ccccc1NC(=O)c1c(NC(=O)c2ccc(C)cc2)sc2c1CCC2	none
CC(=O)c1c2c3c(c(Br)ccc3n(C)c1=O)C(=O)c1ccccc1-2	none
COc1ccc2c(c1N)C(=O)c1ccccc1C2=O	none
CC(=O)N1c2ccc(S(=O)(=O)CCC(=O)Nc3ccc(C)c(C)c3)cc2CC1C (stereo unspecified)	none
C=CCSc1nc2c(cnn2-c2ccc(C)cc2)c(=O)[nH]1	none
CC(=O)c1c(C(C)=O)c(C)n(-c2ccc(C)c(NC(=O)c3ccc(F)cc3)c2)c1C	14-3-3g Raf 32
CCOc1ccc(-c2nc3cc(N=Cc4c(O)ccc5ccccc45)ccc3o2)cc1	none
Cc1cccc(CCN=c2c([N+](=O)[O-])nn(-c3ccc4c(c3)OCCO4)n2O)c1	14-3-3g Raf 72
CC(C)(C)NC(=O)CSc1nsc(SCC(=O)NC(C)(C)C)c1C#N	none
O=C1c2cccc3c(NCCO)ccc(c23)C(=O)N1c1ccccc1	14-3-3g Raf 196
Cc1ccc(N(CCOC(=O)c2ccc(S(=O)(=O)N3CCCCC3)cc2)C2=NS(=O)(=O)c3ccccc32)cc1	none
O=C(O)c1ccc2c3c(ncnc13)-c1ccccc1C2=O	14-3-3g Raf 40
CCOC(=O)c1c(NC(=O)c2ccc([N+](=O)[O-])cc2)sc(C(=O)Nc2ccccc2F)c1C	none
CC1CCCN(c2cc(NCCCC(=O)O)c3c4c(onc24)-c2ccccc2C3=O)C1 (stereo unspecified)	14-3-3g Raf 51.3
COc1ccc(N=Cc2cc(C)cc(I)c2O)cc1	none
O=C(CN1C(=O)c2ccccc2S1(=O)=O)Nc1ccc(Cl)c([N+](=O)[O-])c1	none
Fc1cccc(-c2nnc3n2N=C(c2ccc(Cl)s2)CS3)c1	none

Screens as filed in PubChem.
